The source of these data is PubChem BioAssay AID861 (The Scripps Research Institute Molecular Screening Center, 2007).

Structures are written as SMILES. The whole screen tested about 200,000 compounds, of which about 360 (0.18%) were called active. The list comes from a sample in which actives are over-represented; it also holds similar structures and randomly drawn compounds. Values without a mark were called inactive. Rule as the data show it: active = inhibition above about 25%; inactive = the rest.

Sequence of Toll-like receptor 4 (Homo sapiens) + Myeloid differentiation primary response protein MyD88 (Homo sapiens) (O00206 whole entry, looked up): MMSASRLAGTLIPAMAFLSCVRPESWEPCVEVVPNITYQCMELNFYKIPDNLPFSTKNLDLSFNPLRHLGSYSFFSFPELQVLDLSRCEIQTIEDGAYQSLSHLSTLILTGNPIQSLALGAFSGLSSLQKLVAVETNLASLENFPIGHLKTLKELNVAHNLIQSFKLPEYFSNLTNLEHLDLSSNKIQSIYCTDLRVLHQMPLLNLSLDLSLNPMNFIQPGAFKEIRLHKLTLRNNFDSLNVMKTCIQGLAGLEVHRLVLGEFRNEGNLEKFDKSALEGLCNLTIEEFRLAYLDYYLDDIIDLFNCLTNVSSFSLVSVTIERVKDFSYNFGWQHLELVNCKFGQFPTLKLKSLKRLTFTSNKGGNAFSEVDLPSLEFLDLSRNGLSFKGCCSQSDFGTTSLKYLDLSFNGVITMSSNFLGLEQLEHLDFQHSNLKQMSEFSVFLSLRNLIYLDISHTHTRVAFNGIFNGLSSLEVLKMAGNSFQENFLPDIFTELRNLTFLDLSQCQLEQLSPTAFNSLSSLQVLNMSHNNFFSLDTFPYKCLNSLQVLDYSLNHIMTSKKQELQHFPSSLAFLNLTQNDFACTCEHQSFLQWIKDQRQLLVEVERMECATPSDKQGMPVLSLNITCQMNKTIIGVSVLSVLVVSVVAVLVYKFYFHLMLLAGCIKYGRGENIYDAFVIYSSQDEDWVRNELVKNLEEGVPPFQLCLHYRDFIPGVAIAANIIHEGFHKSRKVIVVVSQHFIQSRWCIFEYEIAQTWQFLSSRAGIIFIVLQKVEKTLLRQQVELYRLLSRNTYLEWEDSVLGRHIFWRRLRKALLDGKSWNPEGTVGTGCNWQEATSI
Sequence of Toll-like receptor 4 (Homo sapiens) + Myeloid differentiation primary response protein MyD88 (Homo sapiens) (Q99836 whole entry, looked up): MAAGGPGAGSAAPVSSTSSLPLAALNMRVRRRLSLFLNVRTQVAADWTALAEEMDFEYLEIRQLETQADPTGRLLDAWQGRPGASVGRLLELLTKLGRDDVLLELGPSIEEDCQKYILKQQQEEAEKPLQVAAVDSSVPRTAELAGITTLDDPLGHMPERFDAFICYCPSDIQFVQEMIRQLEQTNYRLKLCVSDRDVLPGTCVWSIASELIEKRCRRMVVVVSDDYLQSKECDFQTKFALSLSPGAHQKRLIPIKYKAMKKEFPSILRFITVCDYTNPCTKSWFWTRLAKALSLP

The test has as its target Toll-like receptor 4 (Homo sapiens) + Myeloid differentiation primary response protein MyD88 (Homo sapiens) (UniProt O00206+Q99836). Description: inhibitors of TLR4-MyD88 association in cells, primary screen, cell-based, HeLa CL3-4, BLA complementation, FRET ratio (AID 861).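 Also: 0% = vehicle and 100% = reference inhibitor.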 Conditions: HeLa CL3-4 TLR4/MyD88 BLA complementation, at 8.4 µM, hits give high values.
On to `O=C(NCc1ccc2c(c1)OCO2)c1ccc2c(c1)C(=O)N(CC1CCCO1)C2=O` (stereo not drawn), for which the inhibition (as a rule, the drop in the measured response relative to a control, in per cent) was 16.9%.

Consider `CC(C)(C)C(=O)c1cnc(Nc2ccccc2)s1`, for which the inhibition was -8.48%.

As to `CCOc1cccc(/C=C/c2ccc3ccccc3n2)c1OC(C)=O`, the inhibition was 8.04%.

In the case of `Cc1nnc(SCC(=O)N2c3ccccc3C(C)(c3ccc(Cl)cc3)CC2(C)C)s1` (stereo not drawn), the inhibition was -17.2%.

Take `C/C=C/c1ccc(OCCOc2ccc(C=O)cc2OC)c(OC)c1`: the inhibition is -6.21%.

As to `CCCCCCCCn1c2c(c(=N)c3c1CCC3)CCCC2`, the inhibition was 28.8% (active).

For `CCOC(=O)CCCN1CC(O)=C(c2nc3ccccc3s2)C1=N`, the inhibition is -14.8%.

For `CCCCN(CC)C(=O)c1ccc2c(c1)OCO2`, the inhibition is -2.02%.

Take `COc1cccc(OC)c1C(=O)Nc1ccc(Cc2ccncc2)cc1`: the inhibition was 13.9%.

Regarding `COc1ccc(C2CC(c3cccs3)=NN2c2ccccc2)cc1` (stereo not drawn), the inhibition was 0.51%.

Regarding `O=C(Cn1nnc(-c2ccccc2)n1)N/N=C/c1ccc(-c2ccc(Cl)cc2)o1`, the inhibition is 8.21%.

For `CC(=O)c1c(C)[nH]c(C(=O)OCC(=O)Nc2sc3c(c2C#N)CCCC3)c1C`, the inhibition is -2.59%.

For `CCO/C=C1\C(=O)N(c2ccc(OCC)cc2)C(=O)c2ccccc21`, the inhibition is 5.91%.

In the case of `CCCn1c(=S)[nH]c2ccc(C(F)(F)F)cc21`, the inhibition is -6.93%.

On to `C=CCN(CC=C)CCOc1ccccc1[N+](=O)[O-]`, for which the inhibition was 9.15%.

Turning to `CCn1cc(-c2cc(C(=O)O)on2)c(C)n1`, the inhibition was 1.59%.

For the molecule `CCOc1ccc(N2C(=O)/C(=C/c3ccc(C)o3)N(C)C2=S)cc1`, the inhibition is -6.16%.

As for `O=C(Nc1nnc(-c2ccco2)o1)c1ccc(S(=O)(=O)N2CCOCC2)cc1`, the inhibition was 9.33%.

Turning to `O=C(CN1CCCC1)N1CCN(c2ccccc2)CC1`, the inhibition is -1.74%.

For the molecule `Cc1cccc(C(=O)N2CCc3c([nH]c4ccccc34)C2CC(C)C)n1` (stereo not drawn), the inhibition is -16.4%.

In the case of `O=C(Nc1ccccc1Cl)/C(Cl)=C(\Cl)S(=O)c1ccccc1` (stereo not drawn), the inhibition is 27% (active).

Consider `CC/S(CC1CC1(Cl)Cl)=N\S(=O)(=O)c1ccc(C)cc1` (stereo not drawn), for which the inhibition was -3.44%.

For the molecule `CCCNC(=S)N1CCCC(c2nc3ccccc3[nH]2)C1` (stereo not drawn), the inhibition is -4.57%.
